Where “and” joins values, the source holds several entries; their conditions need not be identical. Identical values can stand only once. Compounds without any hit were thinned out: in the full panel of roughly 79,000, 15% have a hit. Some compounds were tested as several samples or in several runs, with calls that do not always agree. Calls of active or inactive are those of the source. No stated cut-off is given here; in the data, active means growth inhibition above about 70%; inactive means the rest.
Legend:
[1] = NCI Yeast Anticancer Drug Screen. Data for the wt1 strain (AID 149);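 further: 0% = growth of vehicle-treated wt1 cultures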; settings: S. cerevisiae wt1 strain (SPY 50644) growth inhibition, stronger effect = higher value
Outline: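 Growth inhibition read against vehicle controls after compound exposure of the wt1 yeast strain.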

[2] = NCI Yeast Anticancer Drug Screen. Data for the rad50EPP+ strain (AID 151);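 further: 0% = growth of vehicle-treated control cultures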; settings: S. cerevisiae rad50 mutant strain, stronger effect = higher value
Outline: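 In this screen, rad50EPP+ yeast were exposed to compounds. Growth inhibition was scored against vehicle-treated controls.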

[3] = NCI Yeast Anticancer Drug Screen. Data for the mgt1 strain (AID 153); settings: S. cerevisiae mgt1 mutant growth inhibition, stronger effect = higher value
Outline: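 mgt1 strain exposed; growth vs vehicle control recorded as inhibition.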

[4] = NCI Yeast Anticancer Drug Screen. Data for the rad50 strain (AID 155);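 further: 0% = growth of vehicle-only cultures of the same strain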; settings: S. cerevisiae rad50 strain growth inhibition, stronger effect = higher value
Outline: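 Readout: growth inhibition relative to vehicle-treated cultures. Compound exposure was carried out in a genetically defined yeast strain deficient in DNA damage repair.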

[5] = NCI Yeast Anticancer Drug Screen. Data for the mec2-1 strain (AID 157); settings: S. cerevisiae mec2-1 strain, stronger effect = higher value
Outline: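 Vehicle-treated cultures served as reference for growth inhibition of compound-exposed mec2-1 yeast.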

[6] = NCI Yeast Anticancer Drug Screen. Data for the rad14 strain (AID 159);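 further: 0% = growth of vehicle-treated control cultures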; settings: S. cerevisiae rad14 strain growth inhibition, stronger effect = higher value
Outline: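 Growth inhibition vs vehicle controls; genetically altered yeast strain (DNA damage repair defect) treated with test compounds.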

[7] = NCI Yeast Anticancer Drug Screen. Data for the sgs1 mgt1 strain (AID 161);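 further: 0% = growth of cultures given vehicle only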; settings: S. cerevisiae sgs1 mgt1 strain, stronger effect = higher value
Outline: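 Inhibition of yeast growth, normalised to vehicle-treated controls, is reported for a strain bearing genetic alterations in DNA damage repair.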

[8] = NCI Yeast Anticancer Drug Screen. Data for the CLN2oe strain (AID 163);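 further: 0% = growth of vehicle-only control cultures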; settings: S. cerevisiae CLN2oe strain, stronger effect = higher value
Outline: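 Inhibition relative to vehicle-treated yeast is reported. Cells: strain with genetic alteration in cell-cycle control, grown with compound.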

[9] = NCI Yeast Anticancer Drug Screen. Data for the cln2 rad14 strain (AID 165);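 further: 0% = growth equal to vehicle treated cultures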; settings: S. cerevisiae cln2 rad14 strain, stronger effect = higher value
Outline: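 Each compound was tested on cln2 rad14 yeast. Inhibition of growth was calculated against vehicle-exposed controls.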

[10] = NCI Yeast Anticancer Drug Screen. Data for the bub3 strain (AID 167); settings: S. cerevisiae bub3 mutant strain, stronger effect = higher value
Outline: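 Readout: yeast growth inhibition, expressed relative to vehicle-only wells. The test organism is a mutant strain from a panel with lesions in DNA repair or checkpoint genes.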

[11] = NCI Yeast Anticancer Drug Screen. Data for the wt2 strain (AID 169);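 further: 0% = growth of vehicle-treated yeast cultures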; settings: S. cerevisiae wt2 strain growth inhibition, stronger effect = higher value
Outline: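 Inhibition of yeast growth was determined after compound treatment, normalised to controls receiving only vehicle.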

[12] = NCI Yeast Anticancer Drug Screen. Data for the mlh1 strain (AID 171);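 further: 0% = growth of vehicle-treated control cultures of the same strain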; settings: S. cerevisiae mlh1 strain growth inhibition, stronger effect = higher value
Outline: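 Vehicle-normalised growth inhibition of a repair- or checkpoint-altered yeast strain following compound treatment.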

[13] = NCI Yeast Anticancer Drug Screen. Data for the sgs1 strain (AID 173);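 further: 0% = growth of vehicle-only control cultures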; settings: S. cerevisiae sgs1 mutant, stronger effect = higher value
Outline: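 Screen format: yeast with repair or checkpoint alterations, compound exposure, growth read relative to vehicle.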

[14] = NCI Yeast Anticancer Drug Screen. Data for the mlh1 rad18 strain (AID 175); settings: S. cerevisiae mlh1 rad18 strain growth inhibition, stronger effect = higher value
Outline: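 Vehicle-treated cultures served as the reference for growth inhibition in a yeast strain carrying DNA damage repair alterations exposed to each compound.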

[15] = NCI Yeast Anticancer Drug Screen. Data for the rad18 strain (AID 177); settings: S. cerevisiae rad18 mutant growth inhibition, stronger effect = higher value
Outline: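 Test articles were incubated with altered yeast defective in DNA damage repair. Results are given as inhibition of growth versus vehicle.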

[16] = at 5.0 µM (retest, dose inferred, filed as 0.5)
[17] = at 50.0 µM (retest, dose inferred, filed as 5.0)

Measured: growth inhibition

Oc1ccc2nc3ccccc3nc2c1
inactive: [1]; at 1.2 µM 1% | [1]; at 3.7 µM 6% | [1]; at 11.0 µM 21% | [1]; at 33.0 µM 26% | [2]; at 1.2 µM -1% | [2]; at 3.7 µM -2% | [2]; at 11.0 µM 23% | [3]; at 1.2 µM -2% | [3]; at 3.7 µM -5% | [3]; at 11.0 µM 10% | [3]; at 33.0 µM 43% | [4]; at 1.2 µM 2% | [4]; at 3.7 µM 5% | [4]; [16] 9% | [4]; at 11.0 µM 23% | [4]; at 33.0 µM 68% | [5]; at 1.2 µM 2% | [5]; at 3.7 µM 7% | [5]; [16] 13% | [5]; at 11.0 µM 24% | [5]; at 33.0 µM 52% | [5]; [17] 58% | [6]; at 1.2 µM 1% | [6]; at 3.7 µM 5% | [6]; at 11.0 µM 18% | [6]; at 33.0 µM 31% | [7]; [16] -3% | [7]; [17] 20% | [7]; at 50.0 µM 48.5% | [8]; at 1.2 µM 4% | [8]; at 3.7 µM 2% | [8]; at 11.0 µM 11% | [8]; at 33.0 µM 22% | [8]; at 100.0 µM 67% | [9]; [16] 19% | [9]; [17] 20% | [9]; at 50.0 µM 65.5% | [10]; at 1.2 µM 2% | [10]; at 3.7 µM 5% | [10]; [16] -8% | [10]; at 11.0 µM 29% | [10]; at 33.0 µM 46% | [10]; [17] 61% | [11]; at 1.2 µM -1% | [11]; at 3.7 µM 4% | [11]; at 11.0 µM 13% | [11]; at 33.0 µM 27% | [12]; at 1.2 µM -3% | [12]; at 3.7 µM -2% | [12]; at 11.0 µM 11% | [12]; at 33.0 µM 27% | [13]; at 1.2 µM -2% | [13]; at 3.7 µM 2% | [13]; at 11.0 µM 18% | [13]; at 33.0 µM 29% | [14]; [16] 35% | [15]; at 1.2 µM -3% | [15]; at 3.7 µM 8% | [15]; at 11.0 µM 15% | [15]; at 33.0 µM 54%
active: [1]; at 100.0 µM 72% | [2]; at 33.0 µM 77% | [2]; at 100.0 µM 96% | [3]; at 100.0 µM 80% | [4]; [17] 89% | [4]; at 50.0 µM 91.5% | [4]; at 100.0 µM 92% | [5]; at 50.0 µM 72.7% | [5]; at 100.0 µM 95% | [6]; at 100.0 µM 85% | [10]; at 50.0 µM 88% | [10]; at 100.0 µM 82% | [11]; at 100.0 µM 73% | [12]; at 100.0 µM 80% | [13]; at 100.0 µM 84% | [14]; [17] 82% | [14]; at 50.0 µM 86.8% | [15]; at 100.0 µM 91%

OC1(c2ccccc2)CC2CCC(C1)N2CCCC(O)(c1ccccc1)c1ccccc1 (stereo unspecified)
inactive: [1]; at 1.2 µM 1% | [1]; at 3.7 µM 1% | [1]; at 11.0 µM 2% | [1]; at 33.0 µM 6% | [1]; at 100.0 µM 24% | [2]; at 1.2 µM -5% | [2]; at 3.7 µM -3% | [2]; at 11.0 µM 0% | [2]; at 33.0 µM 2% | [2]; at 100.0 µM 5% | [4]; at 1.2 µM -6% | [4]; at 3.7 µM -15% | [4]; [16] -8% | [4]; at 11.0 µM -13% | [4]; at 33.0 µM 21% | [4]; [17] 6% | [4]; at 50.0 µM 33.2% | [4]; at 100.0 µM 62% | [5]; at 1.2 µM 0% | [5]; at 3.7 µM 1% | [5]; [16] -10% | [5]; at 11.0 µM 4% | [5]; at 33.0 µM 18% | [5]; [17] 10% | [5]; at 50.0 µM -2.2% | [5]; at 100.0 µM 37% | [6]; at 1.2 µM 4% | [6]; at 3.7 µM 5% | [6]; at 11.0 µM 15% | [6]; at 33.0 µM 53% | [7]; [16] -2% | [7]; [17] 44% | [8]; at 1.2 µM -4% | [8]; at 3.7 µM -5% | [8]; at 11.0 µM -2% | [8]; at 33.0 µM 12% | [8]; at 100.0 µM 49% | [9]; [16] 1% | [9]; [17] 52% | [9]; at 50.0 µM 2.55% | [10]; at 1.2 µM 0% | [10]; at 3.7 µM 0% | [10]; [16] 8% | [10]; at 11.0 µM 5% | [10]; at 33.0 µM 30% | [10]; [17] 67% | [10]; at 50.0 µM 53.7% | [11]; at 1.2 µM -1% | [11]; at 3.7 µM -1% | [11]; at 11.0 µM 1% | [11]; at 33.0 µM 17% | [13]; at 1.2 µM 1% | [13]; at 3.7 µM 3% | [13]; at 11.0 µM 3% | [13]; at 33.0 µM 38% | [14]; [16] -7% | [14]; [17] 26% | [14]; at 50.0 µM 53.5% | [15]; at 1.2 µM 0% | [15]; at 3.7 µM -1% | [15]; at 11.0 µM 4% | [15]; at 33.0 µM 28% | [15]; at 100.0 µM 57%
active: [6]; at 100.0 µM 96% | [7]; at 50.0 µM 71.8% | [10]; at 100.0 µM 80% | [11]; at 100.0 µM 80% | [13]; at 100.0 µM 89%

O=C(O)c1ccccc1.[Ag]
95% (active) and 60% (inactive): [5]; [16]
100% (active) and -1% (inactive): [10]; [16]
inactive: [9]; [16] 36% and 39%
99% (active) and -5% (inactive): [7]; [16]
active: [4]; at 1.2 µM 95% | [4]; at 3.7 µM 101% | [4]; at 11.0 µM 99% | [4]; at 33.0 µM 99% | [4]; [17] 99% and 98% | [4]; at 50.0 µM 90.8% and 91.2% | [4]; at 100.0 µM 99% | [5]; at 1.2 µM 89% | [5]; at 3.7 µM 101% | [5]; at 11.0 µM 99% | [5]; at 33.0 µM 99% | [5]; [17] 99% | [5]; at 50.0 µM 93.2% and 93% | [5]; at 100.0 µM 99% | [7]; [17] 98% and 99% | [7]; at 50.0 µM 93.1% and 93.5% | [9]; [17] 97% and 100% | [9]; at 50.0 µM 91.6% and 91.4% | [10]; at 1.2 µM 93% | [10]; at 3.7 µM 101% | [10]; at 11.0 µM 99% | [10]; at 33.0 µM 99% | [10]; [17] 98% and 99% | [10]; at 50.0 µM 91.5% | [10]; at 100.0 µM 99%
97% (active) and 58% (inactive): [4]; [16]

From PubChem BioAssay (NCI)
